Values joined by “and” are separate entries in the source; they are usually repeats but may differ in a detail not shown here. Equal entries are not always repeated. Compounds without any hit were thinned out: in the full panel of roughly 83,000, 20% have a hit.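 Activity criterion: percent growth below 10, measured after cells in 96-well plates were exposed to a single compound concentration for 48 hours.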 A number with no mark means an inactive call. Active and inactive are the calls of the source.
What follows are molecules tested on T-47D breast (assay: NCI-60 one-dose screen, 48 h (100 = growth as untreated, 0 = no growth, -100 = all killed)). Conditions: 10 µM.
Method: Growth inhibition of the T-47D human tumor cell line is measured as a screen for anti-cancer activity. Cells are grown in 96 well plates and exposed to the test compound for 48 hours. Compounds are tested at a single concentration, which is 10^-5 M for most compounds. The reported endpoint is percent growth (GI% or GIPRCNT), where numbers from 0 - 100% represent growth inhibition, and numbers from -100% - 0 represent cell death. For example, a value of 40 represents 60% growth inhibition. A value of 0 means no net growth occurred over the course of the experiment. A value of -40 indicates 40% of cells at the beginning of the experiment died by the end of the experiment. A value of -100 means all cells are dead at the end of the experiment.
NCI-60 Human Tumor Cell Lines Screen was performed using the standard one-dose NCI protocol, which is described in more detail at https://dtp.cancer.gov/discovery_development/nci-60/default.htm.
Compounds with GIPRCNT values below 10 were considered active. Activity score was based on GIPRCNT using the following formula: […]
Score is 0 for GIPRCNT values of 100 or above, 50 for GIPRCNT values of 0, and 100 for GIPRCNT values of -100.

| Compound | growth |
| --- | --- |
| CC#C[C@]1(O)CC[C@H]2[C@@H]3CCC4=CC(=O)CCC4=C3[C@@H](c3ccc4c(c3)OCO4)C[C@@]21C | 45% |
| Cc1[nH]c(-c2nc3ccccc3[nH]2)c(C)c1C(=O)NC(C)C1CCCCC1 (stereo not given) | 89% |
| COc1ccc(Cl)cc1C(=O)NCCc1ccc(S(=O)(=O)NC(=O)NC2CCCCC2)cc1 | 86% and 87.6% |

Same assay, conditions: 10 µM unless noted

| Compound | growth |
| --- | --- |
| CCOC(=O)C(CNc1ccccc1)C(=O)OCC | 105% |
| OCc1ccccn1 | 107% |
| O=C1OC2(c3ccccc31)c1ccc(O)c(O)c1Oc1c2ccc(O)c1O | 106% and 99.5% |
| S=C1SCN(Cc2ccccc2)CN1Cc1ccccc1 | 41.4% |
| CNC(=O)c1ccc(C)c(-n2c(C)cc(OCc3ccc(F)cc3F)c(Br)c2=O)c1 | 40.9% and 58.7% |
| COc1cc(/C=N/Nc2nc3c([nH]2)c(=O)n(C)c(=O)n3C)ccc1O | 93% and 102% |
| CC(/C=N/N1C(=O)c2ccccc2C1=O)c1ccccc1 (stereo not given) | 98.7% |
| CC(=O)c1ccccc1O | 107% and 81.2% and 103% |
| COc1cc2c(Nc3ccc(Cl)c(Cl)c3F)ncnc2cc1OCC1C[C@@H]2CN(C)C[C@@H]2C1 (stereo not given in full) | -74.6% (active) and -6.7% (active) |
| O=[N+]([O-])c1ccc(-n2[nH]nnc2=S)cc1 | 103% |
| Cc1ncsc1CCO | 93.5% and 94.4% |
| CCN(CC)CCC(CNc1ccnc2cc(Cl)ccc12)c1ccc(OC)cc1 (stereo not given) | 57.9% and 77.2% |
| Fc1ccccc1Nc1n[nH]c(=S)s1 | 103% |
| CCOC(=O)Nc1nc2ccccc2[nH]1 | 110% and 42.1% |
| O=C1CCN(Cc2ccccc2)C(=S)N1 | 113% and 103% |
| CCOC(=O)c1sc(N)nc1-c1ccccc1 | 94.4% |
| CCC(C)C1(C2CCCC2)NC(=O)NC1=O (stereo not given) | 97.1% and 98.3% |

| Compound | growth |
| --- | --- |
| Cc1n[nH]c(=O)n(/N=C\c2c[nH]c3ccccc23)c1=O | 102% |
| O[C@H](c1cc(C(F)(F)F)nc2c(C(F)(F)F)cccc12)[C@@H]1CCCCN1 | 43.6% and 64% |
| O=[N+]([O-])c1ccc(/C=N\NC(=S)Nc2ccc(F)cc2)cc1 | 94.5% and 88.4% |
| Oc1c(CN2CCCCC2)ccc2cccnc12 | 38.8% and 36.4% |
| O=c1c2ccccc2nc2n1Cc1nc3ccccc3c(=O)n1C2 | 106% and 108% |
| N#C/C(=C/c1c(O)ccc2ccccc12)C(N)=O | 87.5% |
| c1ccc2c(CC3=NCCN3)cccc2c1 | 106% and 111% |
| Nc1n[nH]c(=S)n1-c1ccc(Cl)cc1 | 97.6% |
| Oc1ccc(/C=C/c2ccccc2)cc1 | 97.4% and 92.3% |
| O=C(O)CSCc1nc2ccccc2[nH]1 | 104% |
| COc1ccc2cc3[n+](cc2c1OC)CCc1cc2c(cc1-3)OCO2 | 38.2% and 47.4% |
| Cc1ccc(S(=O)(=O)NCN2C(=O)c3ccccc3C2=O)cc1 | 110% |
| CC(C)N=c1cc2n(-c3ccc(Cl)cc3)c3ccccc3nc-2cc1Nc1ccc(Cl)cc1 | 38.3% and 32.9% and 41.5% |
| CCN(CC)CCC(CNc1c2ccc([N+](=O)[O-])cc2nc2cc(OC)c(OC)cc12)c1ccccc1 (stereo not given) | -11.2% (active) and -82% (active) |
| O=C(CCc1ccc(O)cc1)N/N=C/c1cc(Br)ccc1O | 33.3% |
| CCN(CC)C(=S)SSC(=S)N(CC)CC | 79.4% and 87.3% |
| CC(=O)c1ccc2c(c1)N(CCCN1CCN(CCO)CC1)c1ccccc1S2 | 160% and 37.8% |

Same assay, conditions: 100 µM

| Compound | growth |
| --- | --- |
| CC#C[C@]1(O)CC[C@H]2[C@@H]3CCC4=CC(=O)CCC4=C3[C@@H](c3ccc4c(c3)OCO4)C[C@@]21C | -16.5% (active) |
| Cc1[nH]c(-c2nc3ccccc3[nH]2)c(C)c1C(=O)NC(C)C1CCCCC1 (stereo not given) | -58.1% (active) |
| COc1ccc(Cl)cc1C(=O)NCCc1ccc(S(=O)(=O)NC(=O)NC2CCCCC2)cc1 | 52.3% |
